Compound activity from PubChem BioAssay.
Most compounds without a hit are left out; they make up all but 4.1% or so of the library.
hgDAF12 agonist = H. glycines DAF-12 receptor agonists, primary screen, cell-based, luminescence, HEK293, GAL4 fusion, UAS-luciferase. Nuclear hormone receptor DAF-12 (Heterodera glycines), GAL4 fusion. HEK293 GAL4-hgDAF12 UAS-luciferase reporter, agonist luminescence; normalized to butyrate control. activation, % at 6.8 µM. actives 1.8% (n = 370,000). AID 687014, 2013;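 active means activation above a cutoff set at the mean of all screened compounds plus 3 SD, cut at about 10% in these data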
DAX1 inh-1 = DAX1 (NR0B1) inhibitors, primary screen, cell-based, HEK293, Gal4-DAX1, luciferase luminescence; actives 0.99% (n = 340,000); AID 504766, 2011; HEK293 Gal4-DAX1 luciferase reporter; inhibition, % at 6.75 µM;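 active means inhibition above the mean over all tested compounds plus 3 SD, cut at about 4.2% in these data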;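 further: inhibition shows as a rise in luminescence from relieved DAX1 repression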
Target sequence (P51843 207-470 limits assumed): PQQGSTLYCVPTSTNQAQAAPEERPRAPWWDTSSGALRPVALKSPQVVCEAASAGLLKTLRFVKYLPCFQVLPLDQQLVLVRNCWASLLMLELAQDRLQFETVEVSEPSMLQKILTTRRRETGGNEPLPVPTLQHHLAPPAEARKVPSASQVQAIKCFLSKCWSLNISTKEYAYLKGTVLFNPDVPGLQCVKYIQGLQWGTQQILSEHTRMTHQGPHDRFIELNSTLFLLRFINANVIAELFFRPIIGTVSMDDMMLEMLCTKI
DAX1 inh-2 = DAX1 (NR0B1) inhibitors on StAR promoter, primary screen, cell-based, luminescence, SF-1 (NR5A1), full-length DAX-1 | inhibition, % at 6.8 µM | HEK293T StAR-luciferase reporter, SF-1/DAX-1 repression relief | actives 1.1% (n = 370,000);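 active means inhibition above the mean over all tested compounds plus 3 SD, cut at about 3.6% in these data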;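 further: higher inhibition means more luminescence from relief of DAX-1 repression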
hcDAF-12 act = H. contortus DAF-12 nuclear receptor activators, primary screen, cell-based, luminescence, HEK293, lit1-tk-luc reporter. HEK293 hcDAF-12 lit1-tk-luc reporter; 0% DMSO, 100% Δ7-dafachronic acid. actives 1.4% (n = 370,000). activation, % at 6.8 µM. AID 652067, 2013;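 active means activation above the mean of all tested compounds plus 3 SD, cut at about 5.5% in these data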
ssDAF-12 act = S. stercoralis DAF-12 nuclear receptor activators, primary screen, cell-based, luminescence, HEK293, GRIP1 co-expression, lit1-tk-luc; actives 1% (n = 370,000); HEK293 ssDAF-12/GRIP1 lit1-tk-luc reporter; % of 3 µM dafachronic acid response; activation, % at 6.8 µM; Nuclear hormone receptor DAF-12 (Strongyloides stercoralis);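 active means activation above the mean over all tested compounds plus 3 SD, cut at about 0.9% in these data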
A number is an active result; . = inactive; / = no result given.

SMILES	hgDAF12 agonist	DAX1 inh-1	DAX1 inh-2	hcDAF-12 act	ssDAF-12 act
C#CCNC(=O)C1=C[C@@H](C2CCCCC2)[C@H](CCCO)[C@@H](OCC)O1	.	5.3	.	.	.
COc1ccccc1NS(=O)(=O)c1cccs1	.	.	.	.	.
O=C(COc1ccccc1Cl)Nc1ccc2c(c1)OCCO2	.	.	.	.	.
CC1CCC(NC(=O)CNC(=O)c2cccs2)CC1 (stereo unspecified)	.	.	4.4	.	.
CCCCc1c(C)c2ccc(OCC(C)=O)cc2oc1=O	11	.	.	.	.
CC(C)c1ccc([C@@H]2O[C@H](C)CC3=C2C(=O)OC(C)(C)O3)cc1	.	/	.	.	.
CSc1ccc(/C=N/NC(=O)c2ccc(O)cc2)cc1	12	.	.	.	.
CC(C)(CNC(=O)CCC1CCCC1)CNC(=O)CCC1CCCC1	.	.	.	.	.
CC1CCN(Cc2ccc(NC(=O)CC3Oc4ccccc4NC3=O)cc2)CC1 (stereo unspecified)	.	6.2	.	.	.
Nc1c2c(nc3ccccc13)CCCC2=O	.	.	.	6.5	.
COc1ccc(CCNC(=O)Cc2ccccc2)cc1OC	.	5.6	.	.	.
O=C(CCNc1ccc(Cc2ccncc2)cc1)c1ccc([N+](=O)[O-])cc1	.	.	.	.	11
O=C(C1CCC(CNc2c(N3CCCCC3)c(=O)c2=O)CC1)N1CCN(C2CCCCC2)CC1 (stereo unspecified)	.	4.4	.	.	.
Cc1ccc(C(=O)N2CCN(C)CC2)cc1[N+](=O)[O-]	.	4.6	.	.	.
CC(=O)N1c2ccccc2Oc2cc3ccccc3cc21	.	.	.	5.7	.
O=C(COc1nncc2ccccc12)Nc1ccc(F)c(F)c1	.	5.7	.	.	.
CN1C(=O)c2cc(NC(=O)Nc3ccc(F)c(F)c3)ccc2OC[C@H]2O[C@@H](CC(=O)O)CC[C@H]21	.	/	.	.	.
CN1C2=N[C@H](c3ccccc3)CC(=O)N2/C(=C\c2ccccc2)C1Cc1ccccc1 (stereo partly specified)	.	/	.	.	.
Cc1ccc(-c2cc(C(=O)NN=C/C=C/c3ccco3)[nH]n2)cc1C	.	/	.	.	.
CC(CNC(=O)CCc1nnc(CCC2CCCCC2)o1)c1ccccc1 (stereo unspecified)	.	5.6	.	.	.
Cc1cc(C)cc(NC(=O)C(=O)NCCCN2CCOCC2)c1	.	.	.	.	.
COc1ccc(-c2noc(CCC(=O)N3CCC(c4cc(C)ccc4C)CC3)n2)cc1	.	.	.	.	3.0
O=C(C(=O)N1CCC(CNS(=O)(=O)c2ccc(F)cc2)CC1)c1cccs1	.	/	.	.	.
O=S(=O)(c1ccccc1)n1c(CN2CCOCC2)nc2ccccc21	.	/	.	.	.
CN(C)S(=O)(=O)c1ccc(S(=O)(=O)N2CCN(CCC#N)CC2)cc1	.	6.2	.	.	.
SMILES	hgDAF12 agonist	DAX1 inh-1	DAX1 inh-2	hcDAF-12 act	ssDAF-12 act
COc1ccc(C)cc1S(=O)(=O)NCC(c1ccc2c(c1)OCO2)N1CCN(C)CC1 (stereo unspecified)	.	.	3.7	.	.
CN(Cc1ccccc1F)C(=O)Cn1c(-c2cncs2)nc2ccccc21	.	/	.	.	.
COc1ccc(NC2CCCN(C(=O)CSc3ccncc3)C2)cc1 (stereo unspecified)	.	.	.	.	.
O=C(Oc1ccccc1/C=C\C(=O)c1cc2ccccc2o1)c1ccccc1	.	.	.	6.2	.
CC1CCc2nn(CC(=O)NCCN3CCCCC3C)cc2C1 (stereo unspecified)	.	5.8	.	.	.
COc1ccc(NC(C)=O)cc1S(=O)(=O)Nc1ccc(C(=O)N2CCCC2)cc1	.	4.4	.	.	.
O=C(Cn1cc(S(=O)(=O)Cc2ccccc2F)c2ccccc21)N1CCOCC1	11	.	.	.	.
O=C1CCC(/C=C/c2ccccc2)=NN1	.	.	.	.	.
C/C(Cc1ccccc1)=N\NC(=O)c1ccc(F)cc1	.	.	.	.	.
CCCC(=O)N1CCN(c2ccc(NC(=O)c3ccco3)cc2)CC1	.	.	.	.	.
COc1ccc(C(=O)CSc2nc(C)cc(=O)[nH]2)cc1	.	.	.	.	.
CN(Cc1nc2ccccc2c(=O)[nH]1)c1ccccc1	.	5.3	.	.	.
O=C(NC(=S)N1CCCCC1CO)c1cccs1 (stereo unspecified)	.	6.5	.	.	.
COc1cccc(/C=N/NC(=S)Nc2cccc(C(=O)O)c2)c1	.	.	.	.	1.6
C=CCc1ccc(OCc2ccc(C(=O)O)o2)c(OC)c1	.	.	.	6.0	.
CCN(C(=O)CN1CCN(c2nc(-c3ccccc3)cs2)CC1)c1ccccc1C	.	/	.	.	.
Cc1ccnc(NC(=O)C2CC(=O)N(Cc3ccccc3)C2)c1 (stereo unspecified)	.	.	4.3	.	.
O=C(Nc1ccc(NC(=O)C2CCCCC2)nc1)c1ccccn1	12	.	.	.	.
COc1ccccc1NS(=O)(=O)c1cccc(C(=O)NCC(c2ccccc2OC)N2CCCC2)c1 (stereo unspecified)	.	.	4.3	.	.
CC1CCCCN1C(=O)CN1CCC(c2nc3ccc(Cl)cc3[nH]2)CC1 (stereo unspecified)	.	4.5	.	.	.
COc1ccc2c(c1)CNC2CS(=O)(=O)NCc1ccccc1 (stereo unspecified)	.	/	.	.	.
CN(C)S(=O)(=O)c1ccc2c(c1)c(=O)c(C(=O)N1CCOCC1)cn2C	.	5.9	.	.	.
O=C(Cn1cnc2sc3c(c2c1=O)CCCC3)NCC(=O)Nc1ccc(F)cc1F	.	.	.	.	.
CCN1C[C@@H]2[C@@H]3C(=O)N(C)C(=O)[C@@H]3[C@](CC)(C1=O)N2C(=O)c1ccc(F)cc1	.	4.6	.	.	.
COC(=O)c1cc2c(c3c4cc(OC)ccc4n(S(=O)(=O)c4ccc(OC)cc4)c13)C(=O)N(Cc1ccc(C(F)(F)F)cc1)C2	.	/	.	.	.
SMILES	hgDAF12 agonist	DAX1 inh-1	DAX1 inh-2	hcDAF-12 act	ssDAF-12 act
Cc1ccc(-c2noc(CSc3ccccc3)n2)cc1	12	.	3.9	.	.
CC1CCCN(C(=O)CSCC(=O)Nc2nc(-c3cccs3)cs2)C1 (stereo unspecified)	.	.	.	6.4	.
COc1cc(CCCN2CCNC[C@@H]2Cc2ccc(O)cc2)cc(OC)c1OC	.	.	.	.	1.0
CCOc1ccc(N2C(=O)c3ccccc3NC2(C)CC)cc1 (stereo unspecified)	12.1	.	3.7	.	.
C=CCN1C(=O)c2n[nH]c(C)c2C1c1ccc(C)cc1 (stereo unspecified)	.	/	.	.	.
COC(=O)c1cc2c(c3c4cc(C)ccc4n(S(=O)(=O)c4cccc(C)c4)c13)C(=O)N(Cc1ccccc1OC)C2	.	/	.	.	.
CCOC(=O)c1c(CN2CCC(C)CC2)n(C)c2cc(Br)c(OC)cc12	.	4.9	.	.	.
